GIRK2 activator: activators of NPY4-receptor-primed GIRK2 channels, summary, cell-based, HEK293, thallium flux; 34,000 tested, under 10 active; G protein-activated inward rectifier potassium channel 2 (Homo sapiens), P48051; activation (% efficacy), % for hits at 37.5 µM; AID 1259324, 2017; HEK293 GIRK2/NPY4 cells, thallium flux fluorescence;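 active means primary screen hit, no activity in plain HEK293 cells, and in GIRK2-only cells above 5% efficacy rising with concentration; inactive means the rest, including fluorescent compounds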;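 further: efficacy is normalized control-subtracted fluorescence 15 s after thallium addition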
Target sequence (P48051 whole entry, looked up): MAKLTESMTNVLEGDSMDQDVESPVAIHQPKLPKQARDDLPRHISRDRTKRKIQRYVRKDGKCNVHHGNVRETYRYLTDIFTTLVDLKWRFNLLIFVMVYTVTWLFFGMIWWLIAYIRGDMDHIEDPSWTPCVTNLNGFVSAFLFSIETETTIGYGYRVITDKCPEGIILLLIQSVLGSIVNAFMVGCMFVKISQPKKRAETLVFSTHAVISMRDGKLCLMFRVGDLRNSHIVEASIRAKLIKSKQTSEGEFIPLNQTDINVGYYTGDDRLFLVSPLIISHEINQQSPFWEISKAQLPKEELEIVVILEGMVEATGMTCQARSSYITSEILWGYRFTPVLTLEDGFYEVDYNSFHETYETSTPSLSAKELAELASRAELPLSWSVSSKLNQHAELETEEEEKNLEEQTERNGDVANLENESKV
AMPAR-TARP mod: modulators of GluA2-stargazin AMPA receptor complexes, primary screen, cell-based, membrane potential dye; Voltage-dependent calcium channel gamma-2 subunit (Mus musculus) + Glutamate receptor 2 …; HEK293 GluA2+stargazin, membrane potential dye (FDSS), glutamate EC50; hits were called plate by plate, in both directions; calls only at 30 µM; 40,000 compounds, 3.5% hits;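 active means any of four per-well response measures lying three or more SD from its plate-wide compound average, in either direction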
The depositor's hits bear a star; i = inactive; nt = no result given; + = active, no number. This excerpt belongs to a sample that is enriched for hits.

SMILES | GIRK2 activator | AMPAR-TARP mod
Cc1cc(N2CCCCC2)nc(N2CCN(C(=O)c3ccccc3)CC2)n1 | nt | +
O=C(CC1Nc2ccccc2NC1=O)Nc1ccc(OC(F)(F)F)cc1 (stereo not drawn) | nt | i
CCc1cnc2c(c1SCC(=O)N1CCN(c3ccccc3)CC1)c(=O)n(C)c(=O)n2C | i | i
O=C(NCC1CCN(C2CCCC2)CC1)NC12CC3CC(CC(C3)C1)C2 | i | i
Cc1cc(-c2nnc(NC(=O)c3cc(Cl)sc3Cl)o2)nn1C | i | i
Cc1cc(C)c2c(n1)nn1c(NCCC3=CCCCC3)cc(C)nc21 | i | i
CC(C)=C1SC(=O)N(CC(=O)Nc2ccc(S(N)(=O)=O)cc2)C1=O | i | i
Cc1nnsc1C(=O)Nc1ccc2c(c1)N(C(=O)c1ccco1)CC2 | i | +
O=C(Nc1ccc(F)c(F)c1)c1ccc(=O)n(Cc2cccc(Cl)c2)c1 | i | +
Cc1nn(CCNC(=O)c2cccc(Br)c2)c(C)c1Cl | i | i
CCn1nc(C(=O)N=c2sc3cc(OC)ccc3n2CCSC)cc1C | i | nt
COc1ccc(S(=O)(=O)/N=C2/C=C(Nc3ccc(C)cc3)C(=O)c3ccccc32)cc1 | nt | +
COCCn1c(SCc2ccc(C(F)(F)F)cc2)nnc1-c1cn(C)nc1OC | i | +
CN(C)c1nn(CC(=O)Nc2ccc3c(c2)OCCO3)cc1-c1ccccc1 | i | nt
COC(=O)c1c(NC(=O)Cc2ccc(F)cc2)sc2c1CCN(C(C)C)C2 | i | +
NC(=O)c1ccccc1NC(=O)c1csc(Nc2cccc(Cl)c2)n1 | i | i
CN1CCN(c2nc3c(c(=O)n(C)c(=O)n3C)n2CC(O)COc2ccccc2)CC1 (stereo not drawn) | nt | +
COc1coc(C(=O)Nc2nc3ccc(Cl)cc3s2)cc1=O | i | +
C=C(C)CN1CCN(c2cc(C)nc3c4c(C)cc(C)nc4nn23)CC1 | i | +
CCc1c(C)nc(SCC(=O)Nc2cc(C(F)(F)F)ccc2Cl)[nH]c1=O | nt | +
COC(=O)C1=C(C)NC(=O)NC1c1ccc(Cl)c(Cl)c1 (stereo not drawn) | nt | i
COc1cccc2sc(N(Cc3ccccn3)C(=O)c3cc(C)nn3C)nc12 | i | i
Cc1ccnc(Nc2ccc(NCCNS(=O)(=O)c3ccc(F)cc3)nn2)c1 | i | +
COc1cccc(S(=O)(=O)NCCC(O)C2CC2)c1 (stereo not drawn) | i | +
O=C(CCc1csc(NS(=O)(=O)c2ccccc2)n1)Nc1ccc(OC(F)(F)F)cc1 | i | i
SMILES | GIRK2 activator | AMPAR-TARP mod
CN1CCOc2ccc(NC(=O)Nc3cccs3)cc2C1=O | i | i
COc1cccc(-c2cc(CC(=O)N3CCc4ccccc4C3)no2)c1 | i | +
CCn1nccc1C(=O)Nc1c(C(N)=O)oc2ccccc12 | i | i
O=C(NCCOc1ccc2nnc(-c3ccccc3)n2n1)C1CCCC1 | i | i
CCc1ccccc1NC(=O)C(=O)NCCc1ccc(Cl)cc1 | i | i
O=C(NCc1cccs1)NCC(O)(c1cccs1)C1CC1 (stereo not drawn) | i | i
CC(NC(=O)CCCc1nnc2c(=O)n(-c3ccc(Cl)cc3)ccn12)c1ccccc1 (stereo not drawn) | nt | i
COCCn1c(SCc2ccccc2)nnc1-c1cn(C)nc1OC | i | i
CC1Cc2c(NC(=O)C3COc4ccccc4O3)nn(C)c2NC1=O (stereo not drawn) | i | i
Cc1ccc(C)c(OCC(=O)Nc2c(C)cccc2C(C)C)c1C | i | +
CC(C)(C)C(=O)NCC(C)(O)C1CC1 (stereo not drawn) | i | i
COc1ccc(S(=O)(=O)CC(=O)Nc2nc(-c3cc(Cl)sc3Cl)cs2)cc1 | i | +
O=C(Nc1ccc(F)c(C(F)(F)F)c1)C1CCN(C(=O)NC2CC2)CC1 | i | +
O=C(NCC(O)(c1ccccc1)C1CC1)c1cccc2ccccc12 (stereo not drawn) | nt | i
O=C(CC1CCCCN1S(=O)(=O)c1ccccc1)NCc1cccs1 (stereo not drawn) | nt | i
CCOC(=O)CS(=O)(=O)c1ccc(S(C)(=O)=O)cc1[N+](=O)[O-] | nt | i
Cc1cc(N(C)C)nc(NCCNC(=O)Nc2ccc(C)c(C)c2)n1 | i | i
CSc1ncccc1C(=O)N1CCC(CNC(=O)C2(c3ccc(Cl)cc3)CCCC2)CC1 | i | +
COc1ccc(Cl)cc1NC(=O)Nc1c(C)nc2ccccn2c1=O | i | i
COc1cccc2sc(N(Cc3cccnc3)C(=O)c3cc(C)nn3C)nc12 | i | i
Cc1ccc(NC(=O)Cc2ccc(S(C)(=O)=O)cc2)c(C(=O)c2ccccc2)c1 | nt | i
Cc1ccc(-c2nsc(C(=O)NCc3ccccn3)c2N)cc1 | i | nt
CCC(=O)N(CCC1(c2ccc(OC)cc2)CCOC(C)(C)C1)Cc1ccc(Cl)cc1 (stereo not drawn) | nt | +
COC(=O)CN1CCN(c2nc3c(c(=O)[nH]c(=O)n3C)n2CCc2ccccc2)CC1 | nt | i
Cc1sc2ncnc(Sc3c[nH]c4ccccc34)c2c1C | nt | i
SMILES | GIRK2 activator | AMPAR-TARP mod
COc1cccc(C(=O)Nc2nnc(-c3ccc(Br)s3)o2)c1 | i | i
NC(=O)CSc1nc(-c2ccccc2)c(NC(=O)CCCc2ccccc2)s1 | i | +
NCC1CCN(Cc2cccs2)CC1 | i | i
O=C(Nc1nc2ncccc2cc1-c1ccccc1)C1CCCC1 | i | i
CCOc1ccc(C(C)C)cc1S(=O)(=O)NCCOc1ccc(-c2ccccc2)nn1 | i | +
Cn1cc(C(=O)N2CCCCCC2)cc(NC(=O)c2ccccc2Cl)c1=O | nt | +
COC(=O)c1ccc2[nH]c(C)cc(=O)c2c1 | i | i
O=C(Nc1ccc2c(c1)N(C(=O)C1CCCC1)CC2)c1ccc2c(c1)OCO2 | i | nt
Cc1cc(-c2nnc(SCC(=O)Nc3nc4ccc(F)cc4s3)o2)c(C)o1 | i | i
Cc1ccc(OCC(O)Cn2c(N3CCC(C)CC3)nc3c2c(=O)n(C)c(=O)n3C)cc1C (stereo not drawn) | nt | i
O=C(CCS(=O)(=O)c1ccc(F)cc1)Nc1nnc(-c2ccc3c(c2)CCCC3)o1 | i | i
O=C(NCC(c1ccsc1)N1CCc2ccccc2C1)C1CC1 (stereo not drawn) | i | +
C=CCN1C(=O)SC(CC(=O)Nc2ccc(NC(C)=O)cc2)C1=O (stereo not drawn) | i | i
O=C(Cc1ccc(-c2ccccc2)cc1)Nc1ccc(N2CCCC2=O)cc1 | i | i
O=C(CSc1nc(=O)n(CC2CCCO2)c2c1CCC2)N1CCN(c2ccccc2)CC1 (stereo not drawn) | i | i
